Our source for the outcome, potentiation and inhibition values is PubChem BioAssay.

By inhibition is commonly meant the relative decrease from the control value, in per cent.

For some assays here: Measured potencies and affinities stand elsewhere. Activity calls are given as the source filed them.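 The calls were made as follows, unless noted: active = primary screen active and over 50% activation in each of two duplicate runs; inactive = the rest.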

Assay [1] concerns TRPC4 beta (transient receptor potential cation channel C4), mouse. Put plainly: TRPC4 cation channel opening, retest – cell-based, Fluo4 calcium, HEK293 TRPC4beta/mu-opioid, duplicates, 10 µM, confirmation (AID 2426;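 active = fluorescence ratio normalized to control raised more than 50% in primary screen plus both repeat runs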). The note with it: Fluo4 calcium fluorescence, at 10 µM; stronger effect = higher value.
Assay [2] deals with transient receptor potential cation channel C4 beta (TRPC4), mouse. Nature of the assay: TRPC4 cation channel opening, second retest – cell-based, second round, Fluo4, HEK293 TRPC4beta/mu-opioid, 1 µM, confirmation (AID 2461). The note with it: Fluo4 calcium fluorescence, at 1 µM; stronger effect = higher value.
The test system of assay [3] is TRPC4 (transient receptor potential cation channel C4 beta), mouse. Nature of the assay: potentiation of DAMGO EC20 TRPC4 response – cell-based, second round, Fluo-4, HEK293 TRPC4beta/mu-opioid, 1 µM, confirmation (AID 2554;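 active = primary screen hit whose fluorescence ratio, in both repeats, exceeds the weak agonist control mean by 3 SD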). The note with it: DAMGO EC20, Fluo-4 calcium flux, at 1 µM; stronger effect = higher value. (Calcium assays in cells follow changes in intracellular calcium, usually with a dye or a luminescent sensor.)

In assay [4] the test system is TRPC4 beta (transient receptor potential cation channel C4), mouse. Put plainly: potentiation of DAMGO EC20 TRPC4 response – cell-based, Fluo-4, HEK293 TRPC4beta/mu-opioid, confirmation (AID 2555;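 active = primary screen hit whose calcium fluorescence ratio, in both repeats, exceeds the weak agonist control mean by 3 SD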). The note with it: DAMGO EC20, Fluo-4 calcium flux, at 10 µM; stronger effect = higher value.
Assay [5] addresses Short transient receptor potential channel 4 (Mus musculus) (UniProt Q9QUQ5). Nature of the assay: blockers of DAMGO-evoked TRPC4 calcium flux – cell-based, Fluo4, HEK293 TRPC4beta/mu-opioid, confirmation (AID 2636;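 active = calcium signal cut by more than 3 SD below the full-agonist control yet still positive, in both repeats and the earlier primary screen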). The note with it: at 10 µM; stronger effect = higher value.
Assay [6] shares this target. Put plainly: blockers of DAMGO-evoked TRPC4 calcium flux – cell-based, second round, Fluo4, HEK293 TRPC4beta/mu-opioid, 1 µM, confirmation (AID 2637;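 active = calcium signal ratio cut to more than 3 SD under the fully stimulated control mean yet still positive, in both repeats and the primary screen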). The note with it: at 1 µM; stronger effect = higher value.
For assay [7] the target is unchanged. Nature of the assay: calcium entry via TRPC4 opening agents – cell-based, HEK293 TRPC4/mu-opioid, Fluo-4 calcium, dose response (AID 434937;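 active = primary screen activator hit with a dose response curve and TRPC4 channel activation at any tested dose; inactive = no activation, no dose response, or not a primary hit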).
The target is the same in assay [8]. Put plainly: block of DAMGO-driven TRPC4 calcium entry – cell-based, HEK293 TRPC4/mu-opioid, Fluo-4 calcium, dose response (AID 434942;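 active = primary screen inhibitor hit that blocks the TRPC4 channel at some tested dose, yielding a dose curve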).
Assay [9] concerns the target Short transient receptor potential channel 6 (Mus musculus) (UniProt Q61143). Nature of the assay: TRPC6 blockade by TRPC4 inhibitor hits – cell-based, HEK293, membrane potential dye, duplicate, selectivity assay for TRPC4 inhibitor project, confirmation (AID 434948;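 active = active in primary screen and both duplicates, each dropping signal beyond three positive-control SD with fluorescence still positive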). The note with it: HEK293 TRPC6, membrane potential dye fluorescence, at 10 µM, stimulated with maximal-effect acetylcholine; stronger effect = higher value.

Assay [10] has the same target. Put plainly: TRPC6 opening by TRPC4 activator hits – cell-based, HEK293, membrane potential dye, duplicate, selectivity assay for TRPC4 activator project, confirmation (AID 434950;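 active = membrane potential signal rise above negative control mean plus 3 SD in both duplicates, also active in the earlier TRPC4 screen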). The note with it: HEK293 TRPC6, membrane potential fluorescence, at 10 µM; activation: stronger effect = higher value; outcome: activation.
For assay [11] the target is unchanged. Nature of the assay: positive modulators of mouse TRPC6 channel – HEK293 cells, membrane potential dye, duplicate, selectivity assay for TRPC4 potentiator project, confirmation (AID 434952;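 active = compound raising the membrane signal above positive-control mean plus 3 SD in both repeats, and a primary screen hit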). The note with it: HEK293 TRPC6, membrane potential dye fluorescence, at 10 µM, maximal acetylcholine added after compound; stronger effect = higher value.
For assay [12], the target named is Short transient receptor potential channel 4 (Mus musculus) (UniProt Q9QUQ5). Nature of the assay: calcium flux activators in TRPC4/5HT1a cells, counter-screen for TRPC4 activator project, cell-based, second counter screen, HEK293 TRPC4/5HT1a, Fluo-4 (AID 434977;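 active = calcium signal rise above buffer-control mean plus 5 SD in both duplicates, and also a hit in the primary screen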). The note with it: Fluo-4 calcium flux, at 10 µM; stronger effect = higher value.
Short transient receptor potential channel 4 (Mus musculus), sequence (Q9QUQ5 whole entry, looked up): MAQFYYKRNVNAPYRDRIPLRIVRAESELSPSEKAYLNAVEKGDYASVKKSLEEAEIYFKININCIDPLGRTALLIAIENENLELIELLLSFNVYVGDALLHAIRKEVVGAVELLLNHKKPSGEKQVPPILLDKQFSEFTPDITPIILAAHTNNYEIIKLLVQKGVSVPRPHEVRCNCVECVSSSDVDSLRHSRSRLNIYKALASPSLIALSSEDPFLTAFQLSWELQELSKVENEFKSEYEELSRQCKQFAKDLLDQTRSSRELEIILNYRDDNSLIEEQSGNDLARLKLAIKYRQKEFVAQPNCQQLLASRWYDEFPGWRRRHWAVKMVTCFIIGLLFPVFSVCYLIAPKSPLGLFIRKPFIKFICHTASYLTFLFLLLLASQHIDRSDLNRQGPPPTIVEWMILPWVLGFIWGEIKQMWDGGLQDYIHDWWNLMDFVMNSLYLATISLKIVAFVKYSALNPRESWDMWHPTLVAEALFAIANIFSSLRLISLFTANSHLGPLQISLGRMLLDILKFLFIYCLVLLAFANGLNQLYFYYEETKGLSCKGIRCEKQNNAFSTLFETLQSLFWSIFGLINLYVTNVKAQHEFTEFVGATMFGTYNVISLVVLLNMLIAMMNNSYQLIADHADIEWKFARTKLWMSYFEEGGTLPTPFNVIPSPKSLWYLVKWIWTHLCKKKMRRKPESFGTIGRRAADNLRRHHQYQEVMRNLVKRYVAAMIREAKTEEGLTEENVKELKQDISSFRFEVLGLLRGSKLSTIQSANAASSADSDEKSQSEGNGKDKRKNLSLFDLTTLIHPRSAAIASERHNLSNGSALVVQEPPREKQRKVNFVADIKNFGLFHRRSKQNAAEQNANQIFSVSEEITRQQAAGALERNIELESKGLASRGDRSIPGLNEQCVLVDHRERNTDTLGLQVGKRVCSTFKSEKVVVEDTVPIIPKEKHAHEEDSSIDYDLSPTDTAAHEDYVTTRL
Assay [13] in a line: serotonin-gated TRPC4 signal block – cell-based, second counter screen, HEK293 TRPC4/5HT1a, Fluo-4, counter-screen for TRPC4 inhibitor project, confirmation (AID 434978;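 active = primary screen active whose calcium signal fell more than 3 SD beyond the full-serotonin control mean in both duplicate plates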;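 as to outcome: serotonin given first at submaximal then at maximal dose after compound preincubation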). The note with it: Fluo-4 calcium flux, at 10 µM, serotonin added to trigger calcium flux; stronger effect = higher value. (Counterscreens check selectivity or assay interference.)
Assay [14] deals with TRPC4 (mouse), co-expressed with 5HT1a in HEK293. Put plainly: enhancement of serotonin-evoked TRPC4 response – cell-based, second counter screen, HEK293 TRPC4/5HT1a, Fluo-4, counter-screen for TRPC4 potentiator project, confirmation (AID 434979;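 active = signal rise over 3 SD above mean of control wells given weak agonist, in both repeats and first screen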). The note with it: Fluo-4 calcium flux, at 10 µM, serotonin added at its EC20 dose; stronger effect = higher value.
Assay [15] can be described thus: nonspecific calcium rise without TRPC4 – cell-based, HEK293 mu-opioid receptor line, counter-screen for TRPC4 activator project, confirmation (AID 449723;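 active = hit in primary screen, with calcium signal over 5 SD above buffer well mean in both duplicates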;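 also: counter screen cells carry the mu-opioid receptor alone and lack TRPC4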). The note with it: HEK293 mu-opioid cells, Fluo-4 calcium fluorescence, at 10 µM; stronger effect = higher value.
Assay [16] is described as follows: nonspecific potentiation of DAMGO calcium response – cell-based, HEK293 mu-opioid receptor line, counter-screen for TRPC4 allosteric potentiator project, confirmation (AID 449724;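 active = calcium signal rise more than 3 SD above the low-dose agonist control mean, in both duplicate plates and the primary screen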). The note with it: HEK293 mu-opioid receptor cells, Fluo-4 calcium flux, at 10 µM, compound added before EC20 DAMGO stimulus; stronger effect = higher value.
Assay [17] deals with Short transient receptor potential channel 4 (Mus musculus) (UniProt Q9QUQ5). Put plainly: potentiation of DAMGO-evoked TRPC4 calcium signal – cell-based, HEK293 TRPC4/mu-opioid, Fluo-4 calcium, EC20 DAMGO, dose response (AID 434941;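 active = earlier screen potentiator hit that boosts the TRPC4 ion channel at some dose, with a dose response; inactive = no potentiation, no dose response, or not a prior hit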;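 also: calcium entry triggered by an EC20 dose of DAMGO at the co-expressed mu-opioid receptor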).
Assay [18] can be described thus: nonspecific flux increase, KCNQ1-free cells – parental CHO cells, counter-screen for KCNQ1 potentiator project (AID 493006;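 active = duplicate-averaged activation above buffer control mean plus 5 SD of those controls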). The note with it: parental CHO-K1 cells, FluxOR thallium flux, at 10 µM; stronger effect = higher value.
Assay [19] concerns the target Potassium voltage-gated channel subfamily KQT member 1 (Homo sapiens) (UniProt P51787). Put plainly: enhancement of KCNQ1 channel thallium flux – FluxOR thallium flux, CHO cells, duplicates, confirmation (AID 493007;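 active = potentiation averaged over duplicate wells exceeding buffer-only control mean by more than 3 SD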;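 also: 0% = buffer-only wells and 100% = R-L3 activator control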). The note with it: KCNQ1 cell line, FluxOR thallium flux fluorescence, at 10 µM; stronger effect = higher value, % of reference activator effect, buffer zero.
Assay [20] addresses Potassium voltage-gated channel subfamily KQT member 2 (Rattus norvegicus) (UniProt O88943). Nature of the assay: KCNQ2 thallium flux enhancement – KCNQ2-CHO-K1 cells, selectivity assay for KCNQ1 potentiator project (AID 493009;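 active = mean duplicate potentiation above the buffer control mean plus 5 SD of buffer wells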;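 also: assay conditions were tuned for KCNQ1 rather than KCNQ2 modulators; signal is max minus min fluorescence divided by baseline after thallium stimulus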). The note with it: FluxOR thallium flux fluorescence, at 10 µM; stronger effect = higher value, scaled: buffer 0, activator control 100.

Short transient receptor potential channel 6 (Mus musculus), sequence (Q61143 whole entry, looked up): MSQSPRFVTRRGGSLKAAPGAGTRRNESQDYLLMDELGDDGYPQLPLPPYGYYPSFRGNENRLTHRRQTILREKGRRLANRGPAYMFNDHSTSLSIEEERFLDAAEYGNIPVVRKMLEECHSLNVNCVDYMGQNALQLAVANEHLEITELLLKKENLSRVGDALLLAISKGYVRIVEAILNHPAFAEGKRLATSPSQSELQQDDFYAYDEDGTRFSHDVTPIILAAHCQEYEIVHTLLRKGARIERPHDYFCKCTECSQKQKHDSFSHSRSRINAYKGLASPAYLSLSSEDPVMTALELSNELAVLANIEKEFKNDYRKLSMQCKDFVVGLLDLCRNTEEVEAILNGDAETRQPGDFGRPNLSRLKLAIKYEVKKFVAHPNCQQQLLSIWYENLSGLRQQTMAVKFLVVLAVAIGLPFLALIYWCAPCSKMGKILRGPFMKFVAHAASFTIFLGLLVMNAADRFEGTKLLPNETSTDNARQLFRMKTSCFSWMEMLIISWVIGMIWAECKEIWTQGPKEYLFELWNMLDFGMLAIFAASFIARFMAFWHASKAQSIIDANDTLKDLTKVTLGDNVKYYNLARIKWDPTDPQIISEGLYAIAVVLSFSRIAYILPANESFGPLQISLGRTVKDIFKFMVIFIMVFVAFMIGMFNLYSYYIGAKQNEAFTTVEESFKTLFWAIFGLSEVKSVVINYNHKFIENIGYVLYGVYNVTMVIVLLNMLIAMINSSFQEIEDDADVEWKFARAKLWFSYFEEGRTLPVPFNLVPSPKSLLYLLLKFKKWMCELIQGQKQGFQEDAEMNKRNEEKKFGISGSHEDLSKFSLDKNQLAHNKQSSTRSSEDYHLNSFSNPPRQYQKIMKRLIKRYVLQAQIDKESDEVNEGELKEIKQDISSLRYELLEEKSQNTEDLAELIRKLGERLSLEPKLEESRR
Potassium voltage-gated channel subfamily KQT member 2 (Rattus norvegicus), sequence (O88943 whole entry, looked up): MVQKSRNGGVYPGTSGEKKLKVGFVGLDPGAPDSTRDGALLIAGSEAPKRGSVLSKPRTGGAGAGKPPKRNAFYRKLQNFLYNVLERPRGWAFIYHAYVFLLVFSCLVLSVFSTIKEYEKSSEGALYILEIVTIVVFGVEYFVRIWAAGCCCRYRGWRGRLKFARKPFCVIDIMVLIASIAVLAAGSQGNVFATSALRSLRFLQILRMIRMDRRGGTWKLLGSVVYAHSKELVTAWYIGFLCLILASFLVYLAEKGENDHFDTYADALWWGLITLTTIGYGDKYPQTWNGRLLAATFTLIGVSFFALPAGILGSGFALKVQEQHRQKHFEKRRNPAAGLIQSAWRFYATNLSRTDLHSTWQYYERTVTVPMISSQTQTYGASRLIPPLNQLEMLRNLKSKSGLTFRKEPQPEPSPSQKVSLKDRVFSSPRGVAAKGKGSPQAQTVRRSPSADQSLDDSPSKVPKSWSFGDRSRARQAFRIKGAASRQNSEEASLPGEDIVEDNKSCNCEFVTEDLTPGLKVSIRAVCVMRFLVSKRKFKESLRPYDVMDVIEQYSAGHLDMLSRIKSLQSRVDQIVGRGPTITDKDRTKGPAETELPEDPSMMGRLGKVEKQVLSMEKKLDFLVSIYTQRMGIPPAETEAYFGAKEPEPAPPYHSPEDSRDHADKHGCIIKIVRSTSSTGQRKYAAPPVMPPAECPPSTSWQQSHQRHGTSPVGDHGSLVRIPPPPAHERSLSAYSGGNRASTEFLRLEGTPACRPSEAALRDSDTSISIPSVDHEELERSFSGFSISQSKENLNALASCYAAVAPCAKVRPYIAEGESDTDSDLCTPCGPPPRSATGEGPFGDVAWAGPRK
Potassium voltage-gated channel subfamily KQT member 1 (Homo sapiens), sequence (P51787 whole entry, looked up): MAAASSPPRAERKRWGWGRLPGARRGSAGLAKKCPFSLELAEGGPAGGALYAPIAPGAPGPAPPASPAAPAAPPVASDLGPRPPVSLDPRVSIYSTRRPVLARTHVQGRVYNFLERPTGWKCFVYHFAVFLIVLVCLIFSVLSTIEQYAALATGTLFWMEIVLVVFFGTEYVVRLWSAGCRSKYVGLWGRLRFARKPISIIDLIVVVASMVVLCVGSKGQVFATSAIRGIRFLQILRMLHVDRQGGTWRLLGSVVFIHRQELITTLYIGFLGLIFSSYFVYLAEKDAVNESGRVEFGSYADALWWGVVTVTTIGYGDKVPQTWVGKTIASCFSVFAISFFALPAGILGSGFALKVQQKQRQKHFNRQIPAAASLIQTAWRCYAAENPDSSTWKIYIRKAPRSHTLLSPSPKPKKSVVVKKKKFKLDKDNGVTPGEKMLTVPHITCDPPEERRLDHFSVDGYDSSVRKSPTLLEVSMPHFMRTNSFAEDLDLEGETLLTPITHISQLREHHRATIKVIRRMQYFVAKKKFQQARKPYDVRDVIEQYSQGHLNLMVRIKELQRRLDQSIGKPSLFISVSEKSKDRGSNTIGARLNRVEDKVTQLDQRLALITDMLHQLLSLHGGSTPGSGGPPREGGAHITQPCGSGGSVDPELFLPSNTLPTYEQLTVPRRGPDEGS

`O=C1C(Cl)=C(Nc2cccc(O)c2)C(=O)N1Cc1ccccc1`: the outcome in assay [1], in assay [2], in assay [3], in assay [5], in assay [6] and in assay [7] was inactive. The result in [8], in [9], in assay [10], in assay [11], in assay [12] and in assay [13] was inactive. In addition, the outcome in assay [15] and in assay [16] was inactive. For the same compound, the figures for the potentiation in [4] and in assay [14] were 38% (active) and 20.8% (active), respectively.
For `CNCc1c(OCc2ccccc2)ccc2ccccc12`, the result in assay [1], in [2], in assay [3], in [4], in assay [6] and in assay [7] was inactive. The result in [17], in assay [10], in assay [11], in [12], in assay [14] and in assay [15] was inactive. Besides, the result in assay [16] was inactive. Besides, the inhibition in [5] was 92% (active); in assay [9], 46% (active); in [13] it was 34.9% (active).
As to `Cc1ccc(C(C)C)cc1OCCCCN1CCCC1`, the outcome in [1], in assay [2], in assay [5], in [6], in assay [7] and in [8] was inactive. For the same compound, the compound was classed as inactive in [9], in [10], in assay [11], in assay [12], in assay [13] and in assay [15]. In assay [16], the result was inactive. In addition, the potentiation in assay [3] is 15% (active); in assay [4], 12% (active); in [14] it was 6.54% (active).
Regarding `Cc1ccc(-c2nnc(N3CCC(C)CC3)c3ccccc23)cc1C`, the result in assay [1], in assay [2], in [5], in [6], in assay [7] and in assay [8] was inactive. The outcome in assay [9], in assay [10], in assay [11], in assay [12], in [13] and in assay [15] was inactive. Further, in [16], the outcome was inactive. The potentiation is 7% (active) in [3], 127% (active) in assay [4] and 60.2% (active) in assay [14].
Consider `O=C(CCN1CCN(Cc2ccccc2)CC1)Nc1ccc(OCc2ccccc2)cc1`, for which the result in assay [1], in [2], in assay [3], in assay [5], in assay [6] and in assay [7] was inactive. Moreover, the result in assay [8], in [9], in assay [10], in assay [11], in assay [12] and in assay [13] was inactive. Also, the result in [15] and in assay [16] was inactive. The values for the potentiation in assay [4] and in assay [14] were 12% (active) and 25.1% (active), respectively.
Take `COc1cc(NS(=O)(=O)c2ccc3ccccc3c2)c2ncccc2c1`: the outcome in assay [1], in assay [2], in [3], in assay [4], in assay [6] and in assay [7] was inactive. Besides, the result in assay [17], in assay [9], in assay [10], in assay [11], in assay [12] and in assay [14] was inactive. Further, the outcome in assay [15], in assay [16] and in assay [18] was inactive. In addition, the values for the inhibition in assay [5] and in assay [13] were 70% (active) and 23.4% (active), respectively. The potentiation in [19] was 47% (active); in assay [20] it was 154% (active).
As to `CC1CCN(c2nc(Cl)nc(Nc3ccc([N+](=O)[O-])cc3)n2)CC1`, the result in assay [1], in [2], in assay [3], in assay [5], in assay [6] and in [7] was inactive. For the same compound, the result in [8], in [9], in assay [10], in assay [11], in [12] and in assay [13] was inactive. Further, the result in assay [15] and in [16] was inactive. The potentiation in [4] was 15% (active); in assay [14] it was 66% (active).
In the case of `CNc1nc(N2CCc3ccccc32)ncc1F`, the result in [1], in [2], in assay [5], in assay [6], in assay [7] and in assay [8] was inactive. The compound was classed as inactive in [9], in [10], in assay [11], in [12], in assay [13] and in [15]. In [16], the outcome was inactive. Moreover, the figures for the potentiation in [3], in assay [4] and in assay [14] were 27% (active), 75% (active) and 103% (active), respectively.
